# PubChem BioAssay (NCATS)
# Results filed as inconclusive are left out. Entries that show only a call come without a potency. The source made the active and inactive calls. Unless noted, the call rests on the fitted dose curve; in most records, active means well fitted curve in the direction sought with a large enough effect; inconclusive means small, poorly fitted or top-dose-only effect, or another doubt; inactive means no such curve, though single readings can be large; an effect the other way counts as inactive or inconclusive.
# How the values were obtained:
# [1] = target: Calcium and integrin-binding protein 1 (Homo sapiens) (UniProt Q99828); experiment: Primary qHTS for Identification of Calcium Integrin Binding Protein 1 (CIB1) Competitor (AID 1508620);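 further: GST tagged CIB1 binding a fluorescein labelled alphaIIb integrin peptide tracer; top concentration of the series differs between compounds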
# Outline: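 Fluorescence polarization competition: CIB1-GST (1 uM final) preincubated with compound 15 min at room temperature, then FITC-labeled alphaIIb peptide (100 nM final) added for another 15 min. Polarization read at Ex 480/Em 540.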
# [2] = Primary qHTS for small molecule stabilizers of the endoplasmic reticulum resident proteome: Secreted ER Calcium Modulated Protein (SERCaMP) assay (AID 1508630)
# Outline: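 The SH-SY5Y reporter protocol was run at 3 concentrations up to 38.3 uM (primary) or 11 concentrations (follow-up): 16 h compound, 100 nM thapsigargin for 4 h, then extracellular luciferase luminescence.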
# [3] = target: DNA repair nuclease/redox regulator APEX1 (Homo sapiens) (UniProt P27695); experiment: qHTS Validation Assay for Inhibitors of the Human Apurinic/apyrimidinic Endonuclease 1 (APE1) (AID 1705;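 further: TAMRA fluorescence gain over two minutes as APE1 cuts a quenched THF abasic duplex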)
# Outline: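 Human APE1 was preincubated with compound for 15 min at room temperature, then 50 nM (final) THF-abasic double-stranded DNA substrate bearing 5'-TAMRA and 3'-BHQ-2 was added. Incision-driven fluorescence rise (ex 525/em 598 nm) was read kinetically.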
# [4] = target: Endonuclease 4 (Escherichia coli (strain K12)) (UniProt P0A6C1); experiment: Counterscreen for APE1 Inhibitors: qHTS Validation Assay for Inhibitors of Endonuclease IV (AID 1708)
# Outline: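 Enzyme (2 nM) + compound, 15 min RT; add 50 nM TAMRA/BHQ-2 THF-site dsDNA; kinetic read ex525/em598, 3 reads/60 s; activity = read 3 − read 1. Buffer Tris pH 7.5, 50 mM NaCl, 2 mM MgCl2, DTT, Tween-20.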
# [5] = qHTS for differential inhibitors of proliferation of Plasmodium falciparum line 7G8 (AID 1815);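 further: potency means the concentration at half of the fitted maximal effect; parasite growth measured after three days of incubation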
# [6] = qHTS for differential inhibitors of proliferation of Plasmodium falciparum line GB4 (AID 1816); settings: Potency: Plasmodium falciparum GB4 proliferation inhibition;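 further: potency means the concentration at half of the fitted maximal effect; parasite growth measured after 72 h incubation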
# [7] = qHTS for differential inhibitors of proliferation of Plasmodium falciparum line 3D7 (AID 1876); further: potency means the concentration at half of the fitted maximal effect
# [8] = qHTS for differential inhibitors of proliferation of Plasmodium falciparum line D10 (AID 1877);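 further: potency means the concentration at half of the fitted maximal effect; parasites grown with compound for 72 h before DNA staining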
# [9] = qHTS for differential inhibitors of proliferation of Plasmodium falciparum line W2 (AID 1883); settings: Potency: Plasmodium falciparum W2 proliferation inhibition;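 further: potency means the concentration at half of the fitted maximal effect; parasites grown with compound for 72 h before lysis and staining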
# [10] = qHTS for differential inhibitors of proliferation of Plasmodium falciparum line HB3 (AID 1886); settings: Potency: Plasmodium falciparum HB3 proliferation inhibition;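 further: potency means the concentration at half of the fitted maximal effect; parasites grown with compound for 72 h before SYBR Green readout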
# [11] = target: ATP-dependent DNA helicase Q1 (Homo sapiens) (UniProt P46063); experiment: qHTS Validation Assay for Inhibitors of RecQ-Like Dna Helicase 1 (RECQ1) (AID 2353)
# Outline: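 RECQ1T1 50 nM; forked duplex (20 bp + 30-nt ss tails) 200 nM, ATP 2 mM final; pH 8.0, 2 mM MgCl2, 2.5 ug/ml poly(dI-dC); 15 min compound preincubation; discontinuous kinetic read over 2 h at RT.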
# [12] = target: RecQ-like DNA helicase BLM (Homo sapiens) (UniProt P54132); experiment: qHTS Validation Assay for Inhibitors of Bloom's syndrome helicase (BLM) (AID 2364)
# Outline: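 BLM 50 nM in 25 mM Tris-HCl pH 8.0, 5 mM NaCl, 2 mM MgCl2, 1 mM DTT, 0.01% Tween-20, 2.5 ug/ml poly(dI-dC); 15 min cpd preinc, RT. Start: 200 nM forked DNA + 2 mM ATP (final). TAMRA read, 2 reads 2 h apart.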
# [13] = Quantitative high throughput screen for delayed death inhibitors of the malarial parasite plastid, 96 hour incubation (AID 488745); further: nearly all actives have a fitted effect of over 70% in size
# Outline: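 Decreased firefly luciferase luminescence indicates inhibited growth of reporter-integrated P. falciparum after two generations (96 h, 37 C, 5% CO2). Infected erythrocytes at 0.1% parasitemia, 2% hematocrit, in Albumax-supplemented RPMI 1640.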
# [14] = target: M-phase phosphoprotein 8 (Homo sapiens) (UniProt Q99549); experiment: qHTS Validation Assay for Inhibitors for MPP8 Chromodomain Interactions with Methylated Histone Tails (AID 488949); further: potency means the concentration at half of the fitted maximal effect; nearly all actives have a fitted effect of over 55% in size
# Outline: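 MPP8 (50 nM) was preincubated with biotinylated H3(1-18)K9me3 peptide (50 nM) in PBS pH 7.4, 0.01% Tween-20 for 30 min at room temperature, then with compounds for 30 min; binding was detected by AlphaScreen.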
# [15] = target: Thyrotropin receptor (Homo sapiens) (UniProt P16473); experiment: qHTS Assay for Antagonists of the Thyroid Stimulating Hormone Receptor (AID 488980)
# Outline: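 HEK293 cells transfected with human TSHR, suspended in HEPES-buffered HBSS with 70 uM RO 20-1724, were treated with compounds plus TSH at EC80 (4 nM final). cAMP was measured by competitive HTRF (cryptate anti-cAMP antibody, cAMP-d2 acceptor).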
# [16] = target: Thyrotropin-releasing hormone receptor (Homo sapiens) (UniProt P34981); experiment: qHTS for Small Molecule Agonists and Allosteric Enhancers of Human TRH Receptor: Validation Screen for Agonists (AID 493127;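 active means calcium activation more than 3 SD above the typical response in the agonist read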;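 further: intracellular calcium rise by fluo-8 fluorescence before TRH EC20 addition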); settings: TRH receptor agonist cell assay; at 2 µM; stronger effect = higher value
# Outline: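 Compound-evoked intracellular calcium release in fluo-8-loaded TRHR cells, read kinetically on FDSS (Ex 480/Em 530, 1 s/cycle) after 23 nL pintool transfer. Agonist phase preceded 10 nM TRH EC20 addition.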
# [17] = target: Galactokinase (Homo sapiens) (UniProt P51570); experiment: qHTS Validation Assay for Inhibitors of Human Galactokinase (GALK) (AID 493189)
# Outline: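 GALK (5 nM) with 35 uM ATP and 100 uM galactose in HEPES pH8.0, MgCl2, NaCl, DTT, BSA; 1 h at room temperature. Residual ATP read by Kinase-Glo Plus luminescence after 10 min.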
# [18] = Validation screen for small molecules that induce DNA re-replication in SW480 colon adenocarcinoma cells (AID 504364)
# Outline: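 Image-based DNA content read-out: Hoechst stain 40 min, total nuclear fluorescence intensity (ex 405 nm, em 500-530 nm) after 48 h compound exposure of 250 SW480 cells/well at 37 C, 5% CO2, versus DMSO vehicle.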
# [19] = Confirmatory qHTS for small molecule stabilizers of the endoplasmic reticulum resident proteome: Secreted ER Calcium Modulated Protein (SERCaMP) assay (AID 1508628); further: potency means the concentration at half of the fitted maximal effect; nearly all actives have a fitted effect of over 40% in size
# Outline: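 Reporter secretion upon ER calcium depletion (100 nM thapsigargin, 4 h, 37C) is measured as medium luminescence with coelenterazine, after 16 h compound pretreatment of SH-SY5Y-GLuc-SERCaMP cells; primary at three concentrations up to 38.3 uM, follow-up at 11 (up to 76.6 uM).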
# [20] = tested on: HIV-1 nucleocapsid protein NCp7 (binding to TG oligonucleotide); experiment: HIV Nucleocapsid (AID 346; call rule not given here;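 further: potency means the concentration at half of the fitted maximal effect; potency is for inhibitors that block NC binding and lower polarization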); settings: HIV-1 NC / fluorescein-TGTGTGTG probe, fluorescence polarization
# Outline: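 HIV-1 NC (100 nM) binding to fluorescein-labelled ssDNA TG4xF (10 nM) in Hepes pH 7.5, 250mM NaCl, 1uM ZnCl2, TCEP and 2-mercaptoethanol; compounds pin-transferred, 1 hr room temperature, fluorescence polarization read on CCD imager.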
# [21] = target: Lysosomal acid glucosylceramidase (Homo sapiens) (UniProt P04062); experiment: Glucocerebrosidase-p2 (AID 348; in the data active means potency below about 10 µM; further: potency means the concentration at half of the fitted maximal effect); settings: purified GBA, blue fluorogenic substrate, 40 min
# Outline: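 Normal human glucocerebrosidase (0.2 nM) with blue fluorogenic substrate (80 uM final) in citrate/phosphate pH 5.9 with 10mM sodium taurocholate, 0.01% tween-20; 40 min RT, NaOH/glycine stop; fluorescence Ex 365/Em 440; AC50 from a titration from 0.6 nM upwards.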
# [22] = AP1 Signaling Pathway (AID 357; active means well fitted curve in either direction with a large enough effect, not every such curve was filed as active;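 further: ME-180 reporter cells stimulated with EGF at its EC50 level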)
# Outline: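 Modulation of EGF-driven AP-1 transcription was assessed with a beta-lactamase reporter in ME-180 cells. Compound and EC50 EGF were co-incubated 5 hours at 37 °C before 2.5-hour CCF4 loading at room temperature and dual-emission reading.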
# [23] = target: Cytochrome P450 1A2 (Homo sapiens) (UniProt P05177); experiment: p450-cyp1a2 (AID 410; calls by dose curve; further: potency means the concentration at half of the fitted maximal effect)
# Outline: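 Luminescent demethylation readout: Luciferin-ME (100uM, equal to Km) turned over by 20nM CYP1A2 for 60 min at room temperature after NADPH regeneration addition, following 10 min compound preincubation. Normalization used 57 uM furafylline as full inhibition.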
# [24] = NFAT Signaling Pathway (AID 444; active means well fitted curve in either direction with a large enough effect, not every such curve was filed as active;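 further: carbachol stimulus at about its EC50 of 1 µM final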); settings: Jurkat NFAT-bla M1, carbachol, beta-lactamase ratio, 5 h; at 7.69 µM (top of the series)
# Outline: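 Jurkat cells carrying an NFAT-driven β-lactamase reporter and co-transfected muscarinic M1 receptor were treated with compound plus carbachol (1 uM final, an EC50 level) for 5 h at 37 °C. CCF4 loading followed for 1 h at RT; 460/530 nm ratio gave %activity.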
# [25] = Stat Signaling Pathway (AID 446; active means well fitted curve in either direction with a large enough effect, not every such curve was filed as active;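 further: ME-180 cervical cancer cells given 40 pM IL-6 alongside compound; SIE-controlled beta-lactamase reporter measured as 460/530 nm FRET emission ratio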)
# Outline: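 FRET read-out (405 nm excitation, 460/530 nm emission) of a beta-lactamase reporter under a STAT-inducible element in ME-180 cervical carcinoma cells. Cells with compound receive 40 pM IL-6 for 5 h. Values are normalised to AC90 stimulation and AC90 JAK-inhibitor controls.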
# [26] = target: Glucocorticoid receptor (Homo sapiens) (UniProt P04150); experiment: GR-EFC Redistribution (AID 451; calls by dose curve; further: potency means the concentration at half of the fitted maximal effect); settings: CHO-K1 GR-EFC translocation, beta-gal luminescence, 2 h
# Outline: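 CHO-K1 cells stably expressing nuclear-localized β-gal enzyme acceptor and GR fused C-terminally to the enzyme donor fragment; ligand-driven nuclear translocation restores β-gal by complementation. Compounds titrated up to 46 uM final, 2 h at 37 °C; luminescence read.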
# [27] = target: Mitogen-activated protein kinase 10 (Mus musculus) (UniProt Q61831); experiment: JNK3 AlphaScreen Assay (AID 530; active means well fitted curve in either direction with a large enough effect, not every such curve was filed as active;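 further: kinase came from lysate of stimulated human HepG2 cells; signal reports phosphorylation of biotinylated GST-cJun 1-79 at Ser73 with 10 µM ATP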)
# Outline: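 Phosphorylation of biotinylated GST-cJun(1-79) at Ser73 is measured by AlphaScreen proximity luminescence. Enzyme is JNK3 in HepG2 lysates activated with interleukin-1beta and tumor necrosis factor alpha; ATP is 10 uM final.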
# [28] = target: Cytochrome P450 3A4 (Homo sapiens) (UniProt P08684); experiment: qHTS Assay for Activators of Cytochrome P450 3A4 (AID 885); further: nearly all actives have a fitted effect of over 65% in size
# Outline: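 Luminescent readout of luciferin formed from 25 uM Luciferin-PPXE (KM level) by 20 nM CYP3A4 in 200 mM KPO4, with 60 min NADPH-driven reaction at room temperature after 10 min compound exposure. Ketoconazole (57 uM) defined 100% inhibition.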
# [29] = qHTS Assay for Lipid Storage Modulators (AID 1519; calls by dose curve); settings: Drosophila S3 cells, BODIPY lipid droplet/cell ratio, laser cytometry, cells loaded with oleic acid
# Outline: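 Cells seeded at 5,000 per well were treated with compounds over a concentration series and loaded with oleic acid (400 uM, as added). Lipid droplet fluorescence (488 nm excitation, 500-530 nm channel) was read by laser-scanning cytometry and normalized to 20 uM Triacsin C.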
# [30] = Cell Viability qHTS for small molecule stabilizers of the endoplasmic reticulum resident proteome (AID 1508629); settings: cell viability counter-screen, 100 nM thapsigargin for final 4 h;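 further: human SH-SY5Y neuroblastoma cells carrying the GLuc-SERCaMP reporter; compound exposure about 46 h in total before the viability read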
# Chain of Calcium and integrin-binding protein 1 (Homo sapiens) (Q99828 whole entry, looked up): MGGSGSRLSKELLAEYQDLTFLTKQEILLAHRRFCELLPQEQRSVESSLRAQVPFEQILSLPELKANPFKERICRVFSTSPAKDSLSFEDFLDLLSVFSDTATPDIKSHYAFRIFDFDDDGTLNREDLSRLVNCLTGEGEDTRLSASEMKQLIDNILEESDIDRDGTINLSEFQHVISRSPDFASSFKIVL
# Chain of Cytochrome P450 3A4 (Homo sapiens) (P08684 whole entry, looked up): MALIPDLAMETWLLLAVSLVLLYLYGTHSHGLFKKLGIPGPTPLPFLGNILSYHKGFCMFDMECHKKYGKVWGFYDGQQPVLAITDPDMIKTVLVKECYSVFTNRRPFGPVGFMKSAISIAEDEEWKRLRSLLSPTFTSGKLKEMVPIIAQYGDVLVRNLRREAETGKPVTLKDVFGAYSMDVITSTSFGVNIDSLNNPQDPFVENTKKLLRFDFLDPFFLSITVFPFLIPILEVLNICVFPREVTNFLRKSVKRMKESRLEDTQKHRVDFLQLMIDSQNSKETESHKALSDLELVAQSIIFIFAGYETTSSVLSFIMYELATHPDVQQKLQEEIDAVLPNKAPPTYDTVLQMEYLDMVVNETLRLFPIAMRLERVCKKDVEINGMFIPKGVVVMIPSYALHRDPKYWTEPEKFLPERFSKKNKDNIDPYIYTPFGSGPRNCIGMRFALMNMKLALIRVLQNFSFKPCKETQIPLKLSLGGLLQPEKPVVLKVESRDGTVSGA
# Chain of Lysosomal acid glucosylceramidase (Homo sapiens) (P04062 whole entry, looked up): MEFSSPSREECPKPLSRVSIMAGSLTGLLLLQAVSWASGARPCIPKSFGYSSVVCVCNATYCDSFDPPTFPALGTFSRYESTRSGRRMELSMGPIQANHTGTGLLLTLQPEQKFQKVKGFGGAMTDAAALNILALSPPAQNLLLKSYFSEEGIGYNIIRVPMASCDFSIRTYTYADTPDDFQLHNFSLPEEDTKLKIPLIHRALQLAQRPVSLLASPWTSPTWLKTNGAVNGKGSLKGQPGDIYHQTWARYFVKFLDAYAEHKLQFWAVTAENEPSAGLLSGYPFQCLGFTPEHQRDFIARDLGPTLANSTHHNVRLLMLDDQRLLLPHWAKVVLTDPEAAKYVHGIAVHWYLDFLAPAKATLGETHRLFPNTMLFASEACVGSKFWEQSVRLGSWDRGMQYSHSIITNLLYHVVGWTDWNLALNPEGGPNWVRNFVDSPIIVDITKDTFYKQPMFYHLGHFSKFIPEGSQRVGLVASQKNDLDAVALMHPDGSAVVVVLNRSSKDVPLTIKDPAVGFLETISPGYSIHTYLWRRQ
# Chain of DNA repair nuclease/redox regulator APEX1 (Homo sapiens) (P27695 whole entry, looked up): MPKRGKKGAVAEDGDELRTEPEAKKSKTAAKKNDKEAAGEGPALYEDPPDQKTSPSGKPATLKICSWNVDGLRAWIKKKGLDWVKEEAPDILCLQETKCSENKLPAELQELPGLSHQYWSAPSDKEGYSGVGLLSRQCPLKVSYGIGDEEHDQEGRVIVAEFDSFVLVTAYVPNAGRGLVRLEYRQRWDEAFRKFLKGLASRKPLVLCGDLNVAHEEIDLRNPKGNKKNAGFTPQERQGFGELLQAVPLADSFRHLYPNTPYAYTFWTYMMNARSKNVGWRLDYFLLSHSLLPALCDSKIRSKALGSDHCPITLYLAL
# Chain of Thyrotropin-releasing hormone receptor (Homo sapiens) (P34981 whole entry, looked up): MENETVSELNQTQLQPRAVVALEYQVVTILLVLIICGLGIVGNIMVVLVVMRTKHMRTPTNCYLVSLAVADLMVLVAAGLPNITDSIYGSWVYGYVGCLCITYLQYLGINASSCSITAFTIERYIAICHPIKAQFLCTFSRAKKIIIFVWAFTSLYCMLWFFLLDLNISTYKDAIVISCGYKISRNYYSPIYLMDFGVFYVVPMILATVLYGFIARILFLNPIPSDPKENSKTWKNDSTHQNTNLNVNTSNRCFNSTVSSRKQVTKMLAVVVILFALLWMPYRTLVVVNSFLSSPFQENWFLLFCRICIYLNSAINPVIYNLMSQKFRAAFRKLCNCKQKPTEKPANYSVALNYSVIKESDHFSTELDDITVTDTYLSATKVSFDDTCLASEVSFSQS
# Chain of ATP-dependent DNA helicase Q1 (Homo sapiens) (P46063 whole entry, looked up): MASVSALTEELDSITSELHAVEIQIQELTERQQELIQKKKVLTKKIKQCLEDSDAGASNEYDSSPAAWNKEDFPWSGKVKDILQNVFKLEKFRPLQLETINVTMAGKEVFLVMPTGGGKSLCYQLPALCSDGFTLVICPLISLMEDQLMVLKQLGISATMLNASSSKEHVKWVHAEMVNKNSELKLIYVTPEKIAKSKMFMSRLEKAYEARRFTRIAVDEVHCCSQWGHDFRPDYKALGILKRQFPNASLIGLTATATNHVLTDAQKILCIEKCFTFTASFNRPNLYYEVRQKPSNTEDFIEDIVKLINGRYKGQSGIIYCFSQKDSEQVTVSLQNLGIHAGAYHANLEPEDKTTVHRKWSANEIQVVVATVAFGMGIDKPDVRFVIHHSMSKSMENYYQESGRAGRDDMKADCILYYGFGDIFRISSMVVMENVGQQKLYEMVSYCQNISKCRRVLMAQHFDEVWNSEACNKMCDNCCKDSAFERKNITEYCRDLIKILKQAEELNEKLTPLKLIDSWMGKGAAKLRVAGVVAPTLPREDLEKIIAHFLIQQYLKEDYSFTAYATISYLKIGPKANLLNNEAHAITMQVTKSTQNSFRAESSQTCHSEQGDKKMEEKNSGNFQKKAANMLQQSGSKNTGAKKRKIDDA
# Chain of Galactokinase (Homo sapiens) (P51570 whole entry, looked up): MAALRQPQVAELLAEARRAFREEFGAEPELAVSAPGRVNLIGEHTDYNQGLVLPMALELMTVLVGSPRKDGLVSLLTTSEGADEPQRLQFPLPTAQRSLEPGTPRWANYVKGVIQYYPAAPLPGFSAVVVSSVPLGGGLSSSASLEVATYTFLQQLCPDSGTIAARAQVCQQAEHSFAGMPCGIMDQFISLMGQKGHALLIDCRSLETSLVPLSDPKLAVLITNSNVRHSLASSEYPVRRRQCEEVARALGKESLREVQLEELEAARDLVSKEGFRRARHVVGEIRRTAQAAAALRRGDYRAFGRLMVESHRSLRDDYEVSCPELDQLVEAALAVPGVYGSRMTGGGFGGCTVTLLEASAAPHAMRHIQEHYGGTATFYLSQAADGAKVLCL
# Chain of Glucocorticoid receptor (Homo sapiens) (P04150 whole entry, looked up, the tested form may be a part): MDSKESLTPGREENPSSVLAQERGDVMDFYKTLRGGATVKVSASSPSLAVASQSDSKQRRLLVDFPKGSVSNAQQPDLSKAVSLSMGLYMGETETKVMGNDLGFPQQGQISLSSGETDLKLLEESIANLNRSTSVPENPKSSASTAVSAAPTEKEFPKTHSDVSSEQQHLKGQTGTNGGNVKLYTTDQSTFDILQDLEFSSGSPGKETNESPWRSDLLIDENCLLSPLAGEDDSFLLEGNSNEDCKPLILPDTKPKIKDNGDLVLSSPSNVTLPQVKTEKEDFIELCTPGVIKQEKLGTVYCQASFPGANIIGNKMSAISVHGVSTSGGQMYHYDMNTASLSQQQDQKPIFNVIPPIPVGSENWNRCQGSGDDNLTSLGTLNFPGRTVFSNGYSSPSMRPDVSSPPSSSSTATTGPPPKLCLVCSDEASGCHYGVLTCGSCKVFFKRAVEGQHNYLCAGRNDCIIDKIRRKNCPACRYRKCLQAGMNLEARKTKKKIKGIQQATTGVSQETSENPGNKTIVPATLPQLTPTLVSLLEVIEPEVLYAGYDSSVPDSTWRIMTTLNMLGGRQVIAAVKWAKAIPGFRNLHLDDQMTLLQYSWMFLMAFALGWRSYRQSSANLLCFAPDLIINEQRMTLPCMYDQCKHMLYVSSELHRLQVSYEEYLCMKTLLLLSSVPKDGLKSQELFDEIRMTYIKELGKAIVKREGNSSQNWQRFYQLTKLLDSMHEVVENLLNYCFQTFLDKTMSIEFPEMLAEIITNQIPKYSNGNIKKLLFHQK
# Chain of M-phase phosphoprotein 8 (Homo sapiens) (Q99549 whole entry, looked up): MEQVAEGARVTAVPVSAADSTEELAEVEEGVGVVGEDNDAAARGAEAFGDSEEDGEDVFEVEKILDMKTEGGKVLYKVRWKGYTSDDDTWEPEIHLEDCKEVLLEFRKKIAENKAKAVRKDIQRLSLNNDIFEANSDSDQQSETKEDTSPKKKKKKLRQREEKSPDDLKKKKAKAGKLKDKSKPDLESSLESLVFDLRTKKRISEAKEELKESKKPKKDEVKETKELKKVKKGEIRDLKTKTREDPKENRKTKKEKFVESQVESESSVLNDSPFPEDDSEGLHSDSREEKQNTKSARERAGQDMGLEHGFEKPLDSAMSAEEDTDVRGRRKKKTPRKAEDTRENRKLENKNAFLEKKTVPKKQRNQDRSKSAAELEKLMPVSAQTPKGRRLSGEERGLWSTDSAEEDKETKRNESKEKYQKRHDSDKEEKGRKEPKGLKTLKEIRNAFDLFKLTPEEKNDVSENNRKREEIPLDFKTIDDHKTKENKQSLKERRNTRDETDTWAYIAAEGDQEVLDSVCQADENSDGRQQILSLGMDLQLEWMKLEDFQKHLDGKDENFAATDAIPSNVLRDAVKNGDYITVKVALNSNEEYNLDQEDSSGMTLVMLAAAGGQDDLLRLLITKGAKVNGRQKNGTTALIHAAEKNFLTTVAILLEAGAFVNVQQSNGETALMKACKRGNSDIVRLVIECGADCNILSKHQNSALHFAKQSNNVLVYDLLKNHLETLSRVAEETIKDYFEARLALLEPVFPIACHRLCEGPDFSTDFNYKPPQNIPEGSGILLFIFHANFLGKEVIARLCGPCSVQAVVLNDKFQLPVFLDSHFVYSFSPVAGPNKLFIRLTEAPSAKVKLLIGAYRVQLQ
smiles,measurement,setting,value
N#Cc1c(-c2ccc([N+](=O)[O-])o2)no[n+]1[O-],outcome,[1],inactive
Cn1c(-c2ccccc2)c(P(=S)(c2ccccc2)c2ccccc2)c2ccccc21,outcome,[1],inactive
CCCC[N+]12C3CC(C(CC)[C@H]1O)[C@@H]1C(O)C4(C[C@@H]12)c1ccccc1N(C)C34 (stereo partly specified),outcome,[2],inactive
CN1CC[C@@]2(C)c3cc(O)ccc3N(C)C2O1 (stereo partly specified),outcome,[1],inactive
CCc1nn2c(=O)c(F)c(N3CCNCC3)nc2s1,outcome,[1],inactive
C=CCN1CCc2cccc3c2C1Cc1ccc(O)c(O)c1-3 (stereo unspecified),Potency,[3],inactive
same,Potency,[4],inactive
same,Potency,[5],2.82 µM (active)
same,Potency,[6],2 µM (active)
same,Potency,[7],2.82 µM (active)
same,Potency,[8],2 µM (active)
same,Potency,[9],2.51 µM (active)
same,Potency,[10],2 µM (active)
same,outcome,[11],inactive
same,outcome,[12],inactive
same,Potency,[13],inactive
same,Potency,[14],6.31 µM (active)
same,outcome,[15],inactive
same,activation,[16],-2.75% (inactive)
same,outcome,[17],inactive
same,outcome,[18],inactive
same,Potency,[19],39.8 µM (active)
c1ccc(N2CCCC3(CCNCC3)C2)nc1,Potency,[20],> 20 µM (inactive)
same,Potency,[21],> 11.4 µM (inactive)
same,outcome,[22],inactive
same,Potency,[23],25.1 µM (active)
same,"activity change, negative = inhibition",[24],-27% (inactive)
same,outcome,[25],inactive
same,Potency,[26],> 46 µM (inactive)
same,outcome,[27],inactive
same,Potency,[28],inactive
same,"activity change, negative = inhibition",[29]; at 57.5 µM (top of the series),3.94% (inactive)
same,max response,[29]; measured here: cell count channel max response,2.21%
same,max response,[29]; measured here: lipid channel max response,8.95%
same,max response,[30],-3.57% (inactive)
CC(n1cc(C[C@H](N)C(=O)O)c2ccccc21)n1cc(C[C@H](N)C(=O)O)c2ccccc21,outcome,[2],inactive
